Holding throughout (type): functional
Assay [1] concerns Plasmodium falciparum. Description: GSK_TCMDC: Inhibition of Plasmodium falciparum 3D7 in whole red blood cells, using parasite LDH activity as an index of growth. Test compounds present at 2uM.
The subject of assay [2] is Plasmodium falciparum. Description: GSK_TCMDC: Inhibition of Plasmodium falciparum Dd2 in whole red blood cells, using parasite LDH activity as an index of growth. Test compounds present at 2uM.
The test system of a further assay is HepG2. The experiment in a line: GSK_TCMDC: Percent inhibition of human HepG2 cell line. Test compounds present at 10uM.

Usually Inhibition stands for the drop in the measured response relative to a control, in per cent. With `O=C(NCCOc1ccccc1)[C@H](Cc1ccccc1)Nc1ccnc(NCC2CCCCC2)n1.O=C(O)C(F)(F)F`, the values for the Inhibition in the assay with Plasmodium falciparum [1], with Plasmodium falciparum [2] and in the assay on HepG2 were 96%, 73% and 80%, respectively.

In the case of `CCCCCCP(=O)(COc1ccc(CCN(CC(O)COc2cccc3[nH]c(C(N)=O)cc23)CC(O)COc2cccc3[nH]c(C(N)=O)cc23)cc1)OCCCC` (stereo not given), the Inhibition in the assay on Plasmodium falciparum [1] came out at 99%; in the assay on Plasmodium falciparum [2], 97%; with HepG2 it was 0%.

On to `CCCc1nc2c(N3CCCN(C(=O)NC4CCCCC4)CC3)cccc2n1Cc1ccccn1`, for which the results for the Inhibition with Plasmodium falciparum [1], in the assay on Plasmodium falciparum [2] and in the assay with HepG2 were 89%, 10% and 10%, respectively.

As for `COc1ccc(CNC2CCCC2)cc1-c1ccc(S(=O)(=O)NCCN2CCCC2)s1.O=C(O)C(F)(F)F`, the results for the Inhibition with Plasmodium falciparum [1], in the assay with Plasmodium falciparum [2] and in the assay on HepG2 were 96%, 17% and 17%, respectively.

For `COc1cc(CCNc2nc(NCc3cccc4ccccc34)nc(N3CCC(N)CC3)n2)ccc1O.O=C(O)C(F)(F)F`, the figures for the Inhibition in the assay with Plasmodium falciparum [1], in the assay with Plasmodium falciparum [2] and in the assay with HepG2 were 100%, 59% and 16%, respectively.

On to `O=C(Nc1ccc(-c2cccc(-c3nc4ccccc4[nH]3)c2)cc1)Nc1ccc(F)c(F)c1F`, for which the Inhibition is recorded as 100% in the assay with Plasmodium falciparum [1], 96% in the assay with Plasmodium falciparum [2] and 74% in the assay with HepG2.

Regarding `O=C(O)C(F)(F)F.O=S(=O)(NCCN1CCCC1)c1cccc(-c2ccc(CNCc3ccccc3)cc2)c1`, the Inhibition in the assay with Plasmodium falciparum [1] is given as 95%; with Plasmodium falciparum [2] it was 41%; with HepG2, 54%.

`N#Cc1cccc(CN(Cc2ccc(Cl)c(Cl)c2)S(=O)(=O)c2cccc([N+](=O)[O-])c2)c1`: the Inhibition in the assay with Plasmodium falciparum [1] worked out at 100%; with Plasmodium falciparum [2] it was 73%; with HepG2, 3%.

Regarding `O=C(NCCCCN1CCC(c2ccc3c(c2OCc2ccncc2)CCCC3)CC1)c1ccc(NC(=O)c2ccc(Cl)cc2)cc1`, the Inhibition turned out to be 100% with Plasmodium falciparum [1], 99% with Plasmodium falciparum [2] and 62% with HepG2.

As for `Br.Cc1cc(F)ccc1Nc1nc(N(C)c2ccccc2)c2cccc(O)c2n1`, the Inhibition with Plasmodium falciparum [1] was found to be 92%; in the assay on Plasmodium falciparum [2], 81%; in the assay with HepG2, 38%.

With `Cc1ccc2c(c1)c(-c1ccccc1)c(-c1ccccc1)n2CC(O)CN1CCN(CC=Cc2ccccc2)CC1` (stereo not given), the Inhibition in the assay with Plasmodium falciparum [1] is reported as 98%; in the assay with Plasmodium falciparum [2] it was 98%; with HepG2 it was 0%.

`Cl.O=C1CSc2ccc(CNC3CCN(CCc4c(Cl)cnc5ccc(F)cc45)CC3)nc2N1`: the Inhibition with Plasmodium falciparum [1] was 98%; with Plasmodium falciparum [2], 52%; in the assay with HepG2, 21%.

Take `CC(Cc1ccc(Cl)cc1)Nc1nc(NC2CCCC2)nc(N2CCC(C#N)(c3ccccc3)CC2)n1` (stereo not given): the Inhibition is on record as 99% in the assay on Plasmodium falciparum [1], 95% in the assay on Plasmodium falciparum [2] and 15% with HepG2.

In the case of `O=C(COc1ccccc1Cc1ccccc1)Nc1cc(Cl)ccc1-n1cncn1`, the Inhibition in the assay on Plasmodium falciparum [1] is given as 92%; with Plasmodium falciparum [2], 93%; in the assay on HepG2, 5%.

As for `Cc1cccc2nc(-c3cccc(-c4cccc(NC(=O)c5ccncc5)c4)c3)[nH]c12`, the figures for the Inhibition with Plasmodium falciparum [1], with Plasmodium falciparum [2] and in the assay on HepG2 were 100%, 78% and 22%, respectively.

As to `CCOc1cc2ncnc(Nc3ccc(OCc4ccccc4F)c(Cl)c3)c2cc1OCC.Cl`, the Inhibition in the assay with Plasmodium falciparum [1] amounted to 100%; with Plasmodium falciparum [2], 74%; in the assay on HepG2 it was 4%.

Turning to `Cl.c1ccc(-c2ccc3c(Nc4ccc5[nH]ccc5c4)ccnc3c2)nc1`, the Inhibition in the assay with Plasmodium falciparum [1] came to 91%; in the assay on Plasmodium falciparum [2], 78%; in the assay with HepG2, 11%.

Turning to `COC(=O)c1ccc2nc(-c3ccc(C(=O)NC4CCN(Cc5ccccc5)CC4)s3)[nH]c2c1`, the figures for the Inhibition with Plasmodium falciparum [1], in the assay on Plasmodium falciparum [2] and in the assay on HepG2 were 99%, 71% and 0%, respectively.

As for `COc1ccc(CCNCCCCCCNCCc2ccc(OC)c(OC)c2Cl)c(Cl)c1OC.Cl`, the Inhibition with Plasmodium falciparum [1] is listed as 96%; in the assay with Plasmodium falciparum [2] it was 0%; in the assay with HepG2 it was 19%.

For the compound `N#Cc1ccc2c(c1)CN(C1CCC(NC(=O)C3=Cc4cc(Cl)ccc4OC3)CC1)CCC2` (stereo not given), the Inhibition with Plasmodium falciparum [1] turned out to be 93%; with Plasmodium falciparum [2], 8%; in the assay with HepG2, 0%.

`COc1ccc(-c2ccc(NC(=O)c3ccc(Cl)cc3)cc2)cc1CN1CCNCC1.O=C(O)C(F)(F)F`: the Inhibition is reported as 99% in the assay with Plasmodium falciparum [1], 24% in the assay with Plasmodium falciparum [2] and 14% in the assay with HepG2.

With `CN1CCN(CCNc2c3ccccc3nc3c2ccc2ccccc23)CC1.Cl`, the Inhibition is reported as 100% in the assay with Plasmodium falciparum [1], 66% in the assay with Plasmodium falciparum [2] and 76% in the assay with HepG2.

Take `CN1CCCC(CN2CCN(Cc3cccc(-c4ccc(-c5nc6ccccc6[nH]5)s4)c3)CC2)C1.O=C(O)C(F)(F)F` (stereo not given): the Inhibition in the assay on Plasmodium falciparum [1] was 99%; with Plasmodium falciparum [2] it was 99%; with HepG2, 52%.

As to `O=C(Nc1ccccc1)Nc1cccc(-c2nn3c(OCC4CCCCN4)cccc3c2-c2ccncc2)c1` (stereo not given), the Inhibition in the assay with Plasmodium falciparum [1] is 97%; with Plasmodium falciparum [2], 82%; in the assay on HepG2, 9%.

Take `COC1CCC(C(=O)Nc2ccc(-c3cccc(-c4nc5cc(C(F)(F)F)ccc5[nH]4)c3)cc2)CC1` (stereo not given): the Inhibition was determined as 85% with Plasmodium falciparum [1], 48% with Plasmodium falciparum [2] and 69% with HepG2.

Consider `Clc1ncnc2ncn(Cc3cccc(Br)c3)c12`, for which the Inhibition in the assay on Plasmodium falciparum [1] is 91%; in the assay with Plasmodium falciparum [2], 56%; with HepG2 it was 0%.

As to `COc1cc(Cc2cnc(N)nc2N)cc(OC)c1OCCCCCN1C(=O)c2ccccc2C1=O`, the Inhibition in the assay on Plasmodium falciparum [1] came to 97%; in the assay on Plasmodium falciparum [2] it was 4%; in the assay with HepG2 it was 5%.

With `COc1ccc2nccc([C@@H](O)CN3CCC(NCCOc4cc(F)cc(F)c4)CC3)c2c1.O=C(O)C(=O)O`, the Inhibition with Plasmodium falciparum [1] is reported as 100%; in the assay on Plasmodium falciparum [2], 86%; in the assay with HepG2 it was 10%.

For the compound `Nc1nc(N)c2c(ccc3c2ccn3Cc2ccc(Cl)cc2)n1`, the Inhibition in the assay on Plasmodium falciparum [1] was determined as 100%; in the assay with Plasmodium falciparum [2], 99%; with HepG2 it was 100%.

In the case of `O=C(Nc1cccc(-c2ccc(-c3nc4ccccc4[nH]3)s2)c1)c1ccncc1`, the Inhibition in the assay with Plasmodium falciparum [1] is on record as 92%; with Plasmodium falciparum [2] it was 29%; in the assay on HepG2, 67%.
